Compounds without any hit were thinned out: in the full panel of roughly 83,000, 20% have a hit.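 Testing used 96-well plates and a 48-hour single-concentration exposure. Example: -40 means 40% of the starting cells died.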 Activity calls are given as the source filed them. The calls were made as follows: active = growth percent below 10; inactive = the rest.
Experiments:
Experiment in all cases: NCI-60 one-dose screen, 48 h (100 = growth as untreated, 0 = no growth, -100 = all killed)
Settings in all cases: 10 µM unless noted
NCI-H226 lung = test system: NCI-H226 lung
NCI-H322M lung = test system: NCI-H322M lung
HOP-62 NSCLC = test system: HOP-62 NSCLC
NCI-H460 lung = test system: NCI-H460 lung
HOP-92 NSCLC = test system: HOP-92 NSCLC
NCI-H522 lung = test system: NCI-H522 lung
A549/ATCC NSCLC = test system: A549/ATCC NSCLC
786-0 renal = test system: 786-0 renal
COLO 205 colon = test system: COLO 205 colon

Measured: growth

Cn1cc(-c2cc3nc(-c4c[nH]c5ccc(Br)cc45)cc(N)n3n2)c2ccccc21
active: NCI-H226 lung -35% | NCI-H322M lung -48.8% | HOP-62 NSCLC -74.4% | NCI-H460 lung -52.9% | HOP-92 NSCLC -73.6% | NCI-H522 lung -68.9% | A549/ATCC NSCLC -71.7% | 786-0 renal -89.6% | COLO 205 colon -83.5%

C#CCOc1ccc(/C=N/Nc2nc(-c3cc4cc(OC)ccc4oc3=O)cs2)cc1OC
active: NCI-H460 lung 8.62% | HOP-92 NSCLC -0.0146%
inactive: NCI-H226 lung 14.2% | NCI-H322M lung 72.2% | HOP-62 NSCLC 71.9% | NCI-H522 lung 42% | A549/ATCC NSCLC 10% | 786-0 renal 74.2% | COLO 205 colon 63.6%

C#CCOc1ccc(/C=N/Nc2nc(-c3ccc(F)cc3)cs2)cc1OC
inactive: NCI-H226 lung 54.1% | NCI-H322M lung 83.1% | HOP-62 NSCLC 86.9% | HOP-92 NSCLC 34.2% | NCI-H522 lung 46.9% | A549/ATCC NSCLC 72.9% | 786-0 renal 84.4% | COLO 205 colon 68.9%

CCOC(=O)/C=C/c1cccc2c1C(=O)NC(C)(c1cc3cc(Br)ccc3oc1=O)N2 (centres undefined)
inactive: NCI-H226 lung 43.3% | NCI-H322M lung 88% | HOP-62 NSCLC 65.6% | NCI-H460 lung 46.1% | HOP-92 NSCLC 40.2% | NCI-H522 lung 29.1% | A549/ATCC NSCLC 40.1% | 786-0 renal 59.4% | COLO 205 colon 46.5%

CCOC(=O)C(N=Nc1ccc(S(=O)(=O)N=C(N)N)cc1)C(C)=O (centres undefined)
inactive: NCI-H226 lung 95.1% | NCI-H322M lung 107% | HOP-62 NSCLC 119% | NCI-H460 lung 109% | HOP-92 NSCLC 99.9% | NCI-H522 lung 95.2% | A549/ATCC NSCLC 107% | 786-0 renal 96.7% | COLO 205 colon 106%

O=C(CSc1nc2ccccc2c(=O)[nH]1)NCCN1CCCCC1
inactive: NCI-H226 lung 95.7% | NCI-H322M lung 94.8% | HOP-62 NSCLC 106% | NCI-H460 lung 104% | HOP-92 NSCLC 101% | NCI-H522 lung 90.6% | A549/ATCC NSCLC 100% | 786-0 renal 102% | COLO 205 colon 99%

CCN(CC)c1ccc(/C=N/Nc2nc(-c3ccc(C)cc3)cs2)c(O)c1
inactive: NCI-H226 lung 63.7% | NCI-H322M lung 98.1% | HOP-62 NSCLC 109% | NCI-H460 lung 111% | HOP-92 NSCLC 108% | NCI-H522 lung 65.2% | A549/ATCC NSCLC 92.2% | 786-0 renal 96.2% | COLO 205 colon 110%

COc1ccc(/C=N/NC(=O)Cn2nc(Cc3ccc(OC)cc3)c3onc(C)c3c2=O)cc1
inactive: NCI-H226 lung 49.6% | NCI-H322M lung 59% | HOP-62 NSCLC 42.8% | NCI-H460 lung 30.5% | NCI-H522 lung 58.1% | A549/ATCC NSCLC 45.2% | COLO 205 colon 55.7%
active: HOP-92 NSCLC -20% | 786-0 renal -55.5%

CC1(C)CC[C@]2(C(=O)O)CC[C@]3(C)C(=CCC4[C@@]5(C)C[C@@H](O)[C@@H]6OC(c7ccccc7Br)OC[C@@]6(C)C5CC[C@]43C)C2C1 (some centres undefined)
active: HOP-92 NSCLC -1.51% | COLO 205 colon -36.9%
inactive: NCI-H226 lung 26.7% | NCI-H322M lung 21.2% | HOP-62 NSCLC 30.3% | NCI-H522 lung 12.1% | A549/ATCC NSCLC 16.6% | 786-0 renal 24.9%

C#C[C@]1(O)CC[C@H]2[C@@H]3CC=C4c5sc(-c6ccc(O)c(O)c6)nc5CC[C@]4(C)[C@H]3CC[C@@]21C
active: NCI-H226 lung -65.4% | NCI-H322M lung -79.6% | HOP-62 NSCLC -83.1% | NCI-H460 lung -77.6% | HOP-92 NSCLC -53.8% | A549/ATCC NSCLC -78.6% | 786-0 renal -88.3% | COLO 205 colon -80.2%

CC1[C@H]2[C@H](C[C@H]3[C@@H]4CC=C5c6sc(Nc7ccccc7F)nc6CC[C@]5(C)[C@H]4CC[C@@]32C)O[C@]12CC[C@@H](C)CO2 (some centres undefined)
active: NCI-H226 lung -29.2% | NCI-H322M lung -31.4% | HOP-62 NSCLC -62.4% | NCI-H460 lung -62.6% | HOP-92 NSCLC -59.2% | A549/ATCC NSCLC -63.5% | 786-0 renal -82.1% | COLO 205 colon -88.3%

C#CCOc1ccc(/C=N/Nc2nc(-c3ccc(Cl)cc3)cs2)cc1OC
inactive: NCI-H226 lung 56.3% | NCI-H322M lung 89.3% | HOP-62 NSCLC 84.7% | NCI-H460 lung 68% | NCI-H522 lung 47.5% | A549/ATCC NSCLC 64.4% | 786-0 renal 69.2% | COLO 205 colon 54.7%

CCOC(=O)C1=C(N)N(c2ccccc2)C2=C(C(=O)CC(C)(C)C2)C1c1ccccc1Cl (centres undefined)
inactive: NCI-H226 lung 76.3% | NCI-H322M lung 82.2% | HOP-62 NSCLC 94.1% | NCI-H460 lung 60.2% | NCI-H522 lung 57.5% | A549/ATCC NSCLC 75.6% | 786-0 renal 79.4% | COLO 205 colon 65.3%

Cc1ccc(-c2nc(C#N)c(S(=O)(=O)N3CCN(S(=O)(=O)c4ccccc4)CC3)o2)cc1
inactive: NCI-H226 lung 69.2% | NCI-H322M lung 77.9% | HOP-62 NSCLC 87.7% | NCI-H460 lung 32.6% | A549/ATCC NSCLC 57.9%
active: HOP-92 NSCLC -20.4% | 786-0 renal -87.1% | COLO 205 colon -62.1%
